The results in this text go back to PubChem BioAssay (NCI).

This is part of a sample that, as a whole, favours compounds with a hit. Of some 79,000 tested, about 15% had one in any assay. Unmarked numbers belong to inactive results. Activity calls are given as the source filed them. Rule as the data show it: active = growth inhibition above about 70%; inactive = the rest.

A short description of test [1]: NCI Yeast Anticancer Drug Screen. Data for the rad50 strain (AID 155).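 Also: 0% = growth of vehicle-only cultures of the same strain.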 As to conditions: S. cerevisiae rad50 strain growth inhibition, stronger effect = higher value. The gist of the method:
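Relative growth inhibition (compound vs vehicle) was measured in yeast with a defined repair-gene alteration.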

Test [2] in a line: NCI Yeast Anticancer Drug Screen. Data for the mec2-1 strain (AID 157). As to conditions: S. cerevisiae mec2-1 strain, stronger effect = higher value. The gist of the method:
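Test agents were screened against the mec2-1 yeast strain, with defined DNA repair or cell cycle alteration. Growth was scored as inhibition against vehicle-only controls.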

Test [3] can be described thus: NCI Yeast Anticancer Drug Screen. Data for the sgs1 mgt1 strain (AID 161).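 Also: 0% = growth of cultures given vehicle only.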 As to conditions: S. cerevisiae sgs1 mgt1 strain, stronger effect = higher value. The essentials: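 Inhibition of yeast growth, normalised to vehicle-treated controls, is reported for a strain bearing genetic alterations in DNA damage repair.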
Test [4] in a line: NCI Yeast Anticancer Drug Screen. Data for the cln2 rad14 strain (AID 165).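 Also: 0% = growth equal to vehicle treated cultures.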 As to conditions: S. cerevisiae cln2 rad14 strain, stronger effect = higher value. The essentials:
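Growth of compound-exposed yeast (cln2 rad14 genotype) measured and expressed as inhibition relative to vehicle.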

A short description of test [5]: NCI Yeast Anticancer Drug Screen. Data for the bub3 strain (AID 167). As to conditions: S. cerevisiae bub3 mutant strain, stronger effect = higher value. The essentials:
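Screening used yeast with an engineered genetic alteration affecting cell cycle control. Compound-exposed cultures were compared with vehicle cultures, and reduced growth was taken as inhibition.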

Test [6] can be described thus: NCI Yeast Anticancer Drug Screen. Data for the mlh1 rad18 strain (AID 175). As to conditions: S. cerevisiae mlh1 rad18 strain growth inhibition, stronger effect = higher value. The essentials:
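In this whole-cell yeast screen, a strain with altered DNA damage repair is challenged with compound, and its growth is measured against matched vehicle-treated controls.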

Setting [7] is: at 5.0 µM (retest, dose inferred, filed as 0.5).
The mark [8] stands for this setting: at 50.0 µM (retest, dose inferred, filed as 5.0).

As to `C[n+]1c(-c2cccc(OCCCCCCCCOc3cccc(-c4c5cc(N)ccc5c5ccc(N)cc5[n+]4C)c3)c2)c2cc(N)ccc2c2ccc(N)cc21`, the growth inhibition was 99% (active) in test [1] (setting [7]); 97% (active) in test [1] (setting [8]); 85.3% (active) in test [1] (at 50.0 µM); 99% (active) in test [2] (setting [7]); 99% (active) in test [2] (setting [8]); 88.2% (active) in test [2] (at 50.0 µM). Also, the growth inhibition was 97% (active) in test [3] (setting [7]); 98% (active) in test [3] (setting [8]); 89.8% (active) in test [3] (at 50.0 µM); 98% (active) in test [4] (setting [7]); 97% (active) in test [4] (setting [8]); 89.8% (active) in test [4] (at 50.0 µM). For the same molecule, the growth inhibition in test [5] (setting [7]) was 99% (active); in test [5] (setting [8]), 98% (active); in test [5] (at 50.0 µM), 88.5% (active); in test [6] (setting [7]), 96% (active); in test [6] (setting [8]), 97% (active); in test [6] (at 50.0 µM), 89.3% (active).
As for `CCCOc1ccc(-c2nc(-c3ccc(N=Cc4ccc(N(CCOS(C)(=O)=O)CCOS(C)(=O)=O)cc4C)cc3)cs2)cc1`, the growth inhibition in test [1] (setting [7]) is 13%; in test [1] (setting [8]), 82% (active); in test [1] (at 50.0 µM) it was 84.7% (active); in test [2] (setting [7]), 7%; in test [2] (setting [8]), 83% (active); in test [2] (at 50.0 µM), 76.8% (active). The growth inhibition in test [3] (setting [7]) is 8%; in test [3] (setting [8]) it was 89% (active); in test [3] (at 50.0 µM) it was 46.5%; in test [4] (setting [7]), 7%; in test [4] (setting [8]), 53%; in test [4] (at 50.0 µM), 24.6%. The growth inhibition in test [5] (setting [7]) is -3%; in test [5] (setting [8]), 2%; in test [5] (at 50.0 µM) it was 37%; in test [6] (setting [7]), 50%; in test [6] (setting [8]), 95% (active); in test [6] (at 50.0 µM) it was 92.4% (active).
In the case of `O=C(NCCCCCNC(=O)C12CC3CC(CC(C3)C1)C2)C12CC3CC(CC(C3)C1)C2`, the growth inhibition in test [1] (setting [7]) is 8%; in test [1] (setting [8]), 7%; in test [1] (at 50.0 µM), 5.9%; in test [2] (setting [7]) it was 5%; in test [2] (setting [8]), -8%; in test [2] (at 50.0 µM), 27.8%. In addition, the growth inhibition in test [3] (setting [7]) is 7%; in test [3] (setting [8]), 7%; in test [3] (at 50.0 µM), -5.15%; in test [4] (setting [7]) it was -1%; in test [4] (setting [8]), -2%; in test [4] (at 50.0 µM) it was 40.2%. Besides, the growth inhibition is 4% in test [5] (setting [7]); 0% in test [5] (setting [8]); 1.75% in test [5] (at 50.0 µM); 3% in test [6] (setting [7]); 12% in test [6] (setting [8]); 4.15% in test [6] (at 50.0 µM).
As for `O=C(NCCCCCCNC(=O)n1cc(F)c(=O)[nH]c1=O)NCCCOCCOCCOCCOCCOCCOCCOCCOCCOCCOCCOCCOCCOCCOCCOCCOCCOCCOCCOCCOCCOCCCNC(=O)C(O)C(O)C(O)C(O)CO` (configuration not stated), the growth inhibition in test [1] (setting [7]) is 6%; in test [1] (setting [8]), 31%; in test [1] (at 50.0 µM), 42.2%; in test [2] (setting [7]), 4%; in test [2] (setting [8]), 60%; in test [2] (at 50.0 µM), 82% (active). Moreover, the growth inhibition in test [3] (setting [7]) was 23%; in test [3] (setting [8]) it was 87% (active); in test [3] (at 50.0 µM), 76.8% (active); in test [4] (setting [7]), 33%; in test [4] (setting [8]), 8%; in test [4] (at 50.0 µM), 24.4%. Moreover, the growth inhibition was 11% in test [5] (setting [7]); 34% in test [5] (setting [8]); -4.9% in test [5] (at 50.0 µM); 7% in test [6] (setting [7]); 35% in test [6] (setting [8]); -10.8% in test [6] (at 50.0 µM).
For the molecule `COC/C=N/Nc1ccc([N+](=O)[O-])cc1`, the growth inhibition was 90% (active) in test [1] (setting [7]); 98% (active) in test [1] (setting [8]); 98.6% (active) in test [1] (at 50.0 µM); 45% in test [2] (setting [7]); 98% (active) in test [2] (setting [8]); 98.3% (active) in test [2] (at 50.0 µM). Also, the growth inhibition in test [3] (setting [7]) is 90% (active); in test [3] (setting [8]), 98% (active); in test [3] (at 50.0 µM), 98% (active); in test [4] (setting [7]), 46%; in test [4] (setting [8]) it was 98% (active); in test [4] (at 50.0 µM) it was 98.5% (active). Besides, the growth inhibition in test [5] (setting [7]) is 94% (active); in test [5] (setting [8]), 98% (active); in test [5] (at 50.0 µM) it was 99% (active); in test [6] (setting [7]), 90% (active); in test [6] (setting [8]), 98% (active); in test [6] (at 50.0 µM), 98.5% (active).
In the case of `CCN(CC)CCOC(=O)CCN1CC2CCC(CC2)C1`, the growth inhibition in test [1] (setting [7]) was 14%; in test [1] (setting [8]) it was 15%; in test [1] (at 50.0 µM), -35.6%; in test [2] (setting [7]), 13%; in test [2] (setting [8]) it was 7%; in test [2] (at 50.0 µM) it was -22.1%. The growth inhibition is 17% in test [3] (setting [7]); 4% in test [3] (setting [8]); -23.9% in test [3] (at 50.0 µM); 23% in test [4] (setting [7]); 3% in test [4] (setting [8]); 9.4% in test [4] (at 50.0 µM). Moreover, the growth inhibition in test [5] (setting [7]) was 0%; in test [5] (setting [8]), -4%; in test [5] (at 50.0 µM) it was -32.8%; in test [6] (setting [7]) it was 18%; in test [6] (setting [8]), 10%; in test [6] (at 50.0 µM), -21.4%.
For the molecule `O=C(Nc1ccccc1F)C(Br)C(Br)c1ccccc1` (configuration not stated), the growth inhibition in test [1] (setting [7]) was 6%; in test [1] (setting [8]), 97% (active); in test [1] (at 50.0 µM) it was 98.6% (active); in test [2] (setting [7]) it was 8%; in test [2] (setting [8]), 90% (active); in test [2] (at 50.0 µM) it was 99% (active). Moreover, the growth inhibition was 23% in test [3] (setting [7]); 97% (active) in test [3] (setting [8]); 99.4% (active) in test [3] (at 50.0 µM); 6% in test [4] (setting [7]); 36% in test [4] (setting [8]); 99.1% (active) in test [4] (at 50.0 µM). Further, the growth inhibition in test [5] (setting [7]) was -1%; in test [5] (setting [8]), 95% (active); in test [5] (at 50.0 µM) it was 99% (active); in test [6] (setting [7]) it was 29%; in test [6] (setting [8]), 95% (active); in test [6] (at 50.0 µM), 98.9% (active).
Consider `COc1ccc(CC2C(=O)NC(C)C(=O)N(C)C3Cc4ccc(cc4)Oc4cc(ccc4O)CC(C(=O)NC(C)C(=O)NC(C)C(=O)N2C)N(C)C3=O)cc1` (configuration not stated), for which the growth inhibition in test [1] (setting [7]) was -6%; in test [1] (setting [8]) it was 54%; in test [1] (at 50.0 µM), 61.1%; in test [2] (setting [7]), 25%; in test [2] (setting [8]), 64%; in test [2] (at 50.0 µM), 39.8%. Further, the growth inhibition in test [3] (setting [7]) was 25%; in test [3] (setting [8]), 48%; in test [3] (at 50.0 µM), 66.5%; in test [4] (setting [7]), 46%; in test [4] (setting [8]), 72% (active); in test [4] (at 50.0 µM), 70.5% (active). Further, the growth inhibition is 16% in test [5] (setting [7]); 64% in test [5] (setting [8]); 59.6% in test [5] (at 50.0 µM); -1% in test [6] (setting [7]); 77% (active) in test [6] (setting [8]); 53.5% in test [6] (at 50.0 µM).
On to `COC1(OC)CNC(C(=O)O)C1` (configuration not stated), for which the growth inhibition in test [1] (setting [7]) was -154%; in test [1] (setting [8]), -139%; in test [1] (at 50.0 µM) it was 19.1%; in test [2] (setting [7]), -44%; in test [2] (setting [8]), -45%; in test [2] (at 50.0 µM), 2.65%. For the same molecule, the growth inhibition in test [3] (setting [7]) is -66%; in test [3] (setting [8]), -59%; in test [3] (at 50.0 µM), 18.2%; in test [4] (setting [7]), -54%; in test [4] (setting [8]), -49%; in test [4] (at 50.0 µM), 2.4%. The growth inhibition in test [5] (setting [7]) was -71%; in test [5] (setting [8]), -66%; in test [5] (at 50.0 µM), 21.4%; in test [6] (setting [7]), -141%; in test [6] (setting [8]) it was -111%; in test [6] (at 50.0 µM), 13.3%.
